hcDAF-12 act: H. contortus DAF-12 nuclear receptor activators, primary screen, cell-based, luminescence, HEK293, lit1-tk-luc reporter; HEK293 hcDAF-12 lit1-tk-luc reporter; 0% DMSO, 100% Δ7-dafachronic acid; activation, % at 6.8 µM; 1.4% of 370,000 active;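 active = activation above the mean of all tested compounds plus 3 SD, cut at about 5.5% in these data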
ssDAF12 agonist: S. stercoralis DAF-12 nuclear receptor activators, primary screen, cell-based, luminescence, HEK293, GRIP1 co-expression, lit1-tk-luc; Nuclear hormone receptor DAF-12 (Strongyloides stercoralis); 1% of 370,000 active; activation, % at 6.8 µM; HEK293 ssDAF-12/GRIP1 lit1-tk-luc reporter; % of 3 µM dafachronic acid response; AID 652126, 2013;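 active = activation above the mean over all tested compounds plus 3 SD, cut at about 0.9% in these data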
DAX1 inh-1: DAX1 (NR0B1) inhibitors, primary screen, cell-based, HEK293, Gal4-DAX1, luciferase luminescence. Nuclear receptor subfamily 0 group B member 1 (Homo sapiens), P51843. inhibition, % at 6.75 µM. AID 504766, 2011. HEK293 Gal4-DAX1 luciferase reporter. 0.99% of 340,000 active;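 active = inhibition above the mean over all tested compounds plus 3 SD, cut at about 4.2% in these data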;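 note: inhibition shows as a rise in luminescence from relieved DAX1 repression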
hgDAF12 agonist: H. glycines DAF-12 receptor agonists, primary screen, cell-based, luminescence, HEK293, GAL4 fusion, UAS-luciferase | HEK293 GAL4-hgDAF12 UAS-luciferase reporter, agonist luminescence; normalized to butyrate control | Nuclear hormone receptor DAF-12 (Heterodera glycines), GAL4 fusion | 1.8% of 370,000 active | activation, % at 6.8 µM;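 active = activation above a cutoff set at the mean of all screened compounds plus 3 SD, cut at about 10% in these data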
GAA850 FXN act: FXN promoter activators, primary screen, cell-based, luciferase luminescence, HEK293 lucGAA850. AID 540364, 2011. 0.56% of 360,000 active. HEK293 lucGAA850 FXN promoter luciferase reporter, 24 h; percent of 10 µM SAHA response. activation, % at 6 µM;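 active = activation above the average of all compounds screened plus 3 SD, cutoff fixed separately per campaign, cut at about 7.5% in these data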
DAX1 inh-2: DAX1 (NR0B1) inhibitors on StAR promoter, primary screen, cell-based, luminescence, SF-1 (NR5A1), full-length DAX-1. HEK293T StAR-luciferase reporter, SF-1/DAX-1 repression relief. inhibition, % at 6.8 µM. 1.1% of 370,000 active. AID 652010, 2013;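 active = inhibition above the mean over all tested compounds plus 3 SD, cut at about 3.6% in these data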;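 note: higher inhibition means more luminescence from relief of DAX-1 repression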
DAX1 conf: DAX1 (NR0B1) inhibitors relieving SF-1 repression, confirmation, cell-based, luminescence, HEK293T, full-length DAX-1, SF-1 activated StAR promoter; shares compounds with DAX1 inh-2; HEK293T StAR-promoter luciferase reporter, SF-1/DAX-1 repression; inhibition, % at 6.8 µM; 87% of 2,400 active;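 active = inhibition above the average of every tested compound plus 3 SD, cut at about 3.8% in these data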
SF1 AF2mut Luc: StAR reporter signal changes without DAX1, counter-screen for DAX1 inhibitor project, cell-based, luminescence, AF-2 mutant SF-1, transactivation; shares compounds with DAX1 inh-2; HEK293 StAR-luciferase, SF-1 AF2 mutant; inhibition, % at 6.8 µM; 78% of 2,400 active; AID 652136, 2013;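 active = inhibition above the mean of all tested compounds plus 3 SD, cut at about 3% in these data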
LXRb hcDAF ctr: LXR agonists, Gal4 luciferase reporter, confirmation, counter-screen for hcDAF-12 agonist project, cell-based, luminescence, HEK293, H. contortus campaign; AID 743027, 2013; shares compounds with hcDAF-12 act; 3,400 tested, under 10 active; activation, % at 6.8 µM; HEK293 Gal4-LXR tk-luc reporter, 24 h; normalized: DMSO 0%, positive control 100%;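 active = mean percent activation of the reporter above a cutoff set as the average over tested compounds plus their standard deviation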
Target sequence (P55055 whole entry, looked up, the tested form may be a part): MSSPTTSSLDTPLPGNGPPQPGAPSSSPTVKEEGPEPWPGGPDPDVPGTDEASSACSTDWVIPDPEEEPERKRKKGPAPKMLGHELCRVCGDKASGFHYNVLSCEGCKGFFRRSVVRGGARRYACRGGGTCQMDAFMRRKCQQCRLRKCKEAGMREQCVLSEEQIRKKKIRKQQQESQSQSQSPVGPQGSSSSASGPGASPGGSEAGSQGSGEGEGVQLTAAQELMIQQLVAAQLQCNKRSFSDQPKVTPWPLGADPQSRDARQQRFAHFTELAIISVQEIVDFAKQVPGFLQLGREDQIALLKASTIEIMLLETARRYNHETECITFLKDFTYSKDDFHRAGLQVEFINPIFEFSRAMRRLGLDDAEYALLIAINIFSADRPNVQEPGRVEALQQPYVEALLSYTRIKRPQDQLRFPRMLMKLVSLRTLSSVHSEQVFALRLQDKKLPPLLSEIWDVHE
hcDAF12 conf: H. contortus DAF-12 receptor agonists, confirmation, cell-based, luminescence, HEK293, lit1-tk-luc, triplicate; shares compounds with hcDAF-12 act; 61% of 3,400 active; HEK293 hcDAF-12 lit1-tk-luc reporter; % of Δ7-dafachronic acid response; activation, % at 6.8 µM;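 active = mean activation across triplicate tests above the threshold derived from the earlier primary screen, cut at about 5.5% in these data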
Each line names hits and unclear results; the compound was inactive in the other large screens (follow-up assays come after a bar, where shown). This is a sample that favours compounds with a hit; in the whole collection about 4.5% have one here.

CCCCN(C(C)=O)c1ccc2c(c1)C1CC2CCN1C(=O)OCc1ccccc1 (stereo not given)	none
CC(=O)N1CCc2cc(S(=O)(=O)NCCC(=O)N(C)C3CCCCC3)ccc21	none (no result: DAX1 inh-1, GAA850 FXN act)
COc1ccc(C(=O)N2CCCC(CCC(=O)NCc3ccccc3F)C2)c(OC)n1 (stereo not given)	none
CSc1ccccc1NC(=O)C(C)N(C)CC(=O)N1CCN(Cc2ccccc2)CC1 (stereo not given)	none
O=C(NC1=NCCS1)c1cc2ccccc2o1	hcDAF-12 act 7.0, hgDAF12 agonist 11, DAX1 inh-2 5.3 | DAX1 conf 11 | SF1 AF2mut Luc 7.2 | LXRb hcDAF ctr inactive | hcDAF12 conf 6.2
Cc1ccc2nc(Cl)c(/C=N/Nc3ccc(C(=O)O)cc3)cc2c1	hcDAF-12 act 15, ssDAF12 agonist 3.0, hgDAF12 agonist 25, DAX1 inh-2 11 | DAX1 conf 25 | SF1 AF2mut Luc 8.6 | LXRb hcDAF ctr inactive | hcDAF12 conf 16
CCc1cc(-c2ccc3c(c2)COc2c4ccccc4nn2-3)on1	hcDAF-12 act 7.0, DAX1 inh-2 4.5 | DAX1 conf 11 | SF1 AF2mut Luc 5.1 | LXRb hcDAF ctr inactive | hcDAF12 conf 9.3
O=C(Nc1nc2c(F)cc(F)cc2s1)c1ccco1	hcDAF-12 act 9.1, hgDAF12 agonist 12, DAX1 inh-2 5.6 | DAX1 conf 11 | SF1 AF2mut Luc 6.3 | LXRb hcDAF ctr inactive | hcDAF12 conf inactive
COc1c(C(=O)Nc2nnc(C3CC3)s2)csc1Cl	hcDAF-12 act 8.1, ssDAF12 agonist 2.1, DAX1 inh-2 7.0 | DAX1 conf 6.2 | SF1 AF2mut Luc 9.1 | LXRb hcDAF ctr inactive | hcDAF12 conf 9.5
O=C(Cn1nc(-c2ccccc2)ccc1=O)NCCc1ccccc1F	none (no result: DAX1 inh-1, GAA850 FXN act)
c1ccc2c(c1)COc1c3cc4c(cc3nn1-2)OCO4	hcDAF-12 act 11, ssDAF12 agonist 1.2, hgDAF12 agonist 29, DAX1 inh-2 8.7 | DAX1 conf 18 | SF1 AF2mut Luc 9.1 | LXRb hcDAF ctr inactive | hcDAF12 conf 13
COC(=O)C12C=C3CC(c4ccc(C)s4)=C3C(=O)N1Cc1[nH]c3ccccc3c1C2 (stereo not given)	none (no result: DAX1 inh-1, GAA850 FXN act)
CC(C)Oc1ccc(C(=O)O)cc1	none
CCCCNC(=O)C(NC(=O)Cc1cc(C(F)(F)F)cc(C(F)(F)F)c1)C(=O)c1ccccc1 (stereo not given)	none (no result: DAX1 inh-1, GAA850 FXN act)
C/C(=N\NC(=O)c1cccs1)c1c(O)cc(C)oc1=O	hcDAF-12 act 6.6, ssDAF12 agonist 1.1, DAX1 inh-1 4.7, hgDAF12 agonist 12, DAX1 inh-2 6.9 | DAX1 conf inactive | SF1 AF2mut Luc inactive | LXRb hcDAF ctr inactive | hcDAF12 conf inactive
Cc1c(C(=O)NC2CCCc3ccccc32)oc2ccc(S(=O)(=O)N3CCCC3)cc12 (stereo not given)	none
Cc1ccc(-n2c(C)nc3oc4ccccc4c(=O)c3c2=O)cc1	hcDAF-12 act 12, ssDAF12 agonist 1.8, DAX1 inh-2 4.5 | DAX1 conf 8.5 | SF1 AF2mut Luc 6.1 | LXRb hcDAF ctr inactive | hcDAF12 conf 9.2
CNC(=S)N/N=C(\C)c1ccc(-n2ccnc2)cc1	none
Cn1c(/C=C/c2ccccc2)nc2ccccc21	hcDAF-12 act 9.0, hgDAF12 agonist 11, DAX1 inh-2 4.6 | DAX1 conf 6.6 | SF1 AF2mut Luc inactive | LXRb hcDAF ctr inactive | hcDAF12 conf 14
COc1ccc(-c2cc(=O)c3ccccc3s2)cc1	hcDAF-12 act 16, ssDAF12 agonist 0.9, hgDAF12 agonist 22, DAX1 inh-2 6.9 | DAX1 conf 17 | SF1 AF2mut Luc 11 | LXRb hcDAF ctr inactive | hcDAF12 conf 10
O=C(COc1ccc(Cl)cc1Cl)Nc1ccc(Cl)cn1	hcDAF-12 act 8.8, hgDAF12 agonist 11, DAX1 inh-2 6.2 | DAX1 conf 8.3 | SF1 AF2mut Luc 3.5 | LXRb hcDAF ctr inactive | hcDAF12 conf 8.1
Cc1cc(NC(=O)c2sc3ccccc3c2O)no1	hcDAF-12 act 12, DAX1 inh-2 6.5 | DAX1 conf 8.1 | SF1 AF2mut Luc 6.2 | LXRb hcDAF ctr inactive | hcDAF12 conf 7.2
COc1ccc(C(=O)C2(C(=O)NCc3ccccc3)CC(c3ccccc3C(F)(F)F)=NO2)cc1 (stereo not given)	none (no result: DAX1 inh-1, GAA850 FXN act)
NC(=O)c1cc(C(=O)c2ccccc2Cl)c[nH]1	none
COc1ccc(C(=O)NCCSc2ccccc2)cc1	hcDAF-12 act 7.4, hgDAF12 agonist 12, DAX1 inh-2 5.1 | DAX1 conf 12 | SF1 AF2mut Luc 5.2 | LXRb hcDAF ctr inactive | hcDAF12 conf 6.5
O=C(Nc1cccc(O)c1)c1cc(-c2ccc3c(c2)OCO3)on1	none
Fc1ccc(-c2nc3n(n2)Cc2ccccc2-3)cc1	hcDAF-12 act 18, ssDAF12 agonist 4.2, hgDAF12 agonist 18, DAX1 inh-2 5.5 | DAX1 conf 14 | SF1 AF2mut Luc 8.6 | LXRb hcDAF ctr inactive | hcDAF12 conf 16
N/C(=N\OC(=O)c1ccc([N+](=O)[O-])cc1)c1cccnc1	none

Source: PubChem
